# Screening data deposited in PubChem BioAssay by several laboratories.
# HGIII-sPLA2 inh – human group III sPLA2 inhibitors, primary screen, biochemical, QFRET, BODIPY PC-A2 liposome substrate | QFRET BODIPY PC-A2 liposome hydrolysis, fluorescence | inhibition, % at 12.2 µM | hit rate 0.56% among 370,000;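 active means inhibition above mean plus 3 SD of compounds lying within the high and low control bounds, cut at about 19% in these data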;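 further: 0% = median of test compound wells and 100% = no enzyme DMSO wells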
# ABHD5 PLIN5 PPI – ABHD5-PLIN5 interaction inhibitors, primary screen, cell lysate, split luciferase complementation, luminescence. Split G. princeps luciferase complementation, 4 h. hit rate 0.78% among 360,000. inhibition, % at 4 µM;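 active means inhibition above the mean inhibition across every tested compound plus 3 SD, cut at about 22% in these data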;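 further: 0% = DMSO only wells and the 100% control is not disclosed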
# Target sequence (Q00G26 whole entry, looked up): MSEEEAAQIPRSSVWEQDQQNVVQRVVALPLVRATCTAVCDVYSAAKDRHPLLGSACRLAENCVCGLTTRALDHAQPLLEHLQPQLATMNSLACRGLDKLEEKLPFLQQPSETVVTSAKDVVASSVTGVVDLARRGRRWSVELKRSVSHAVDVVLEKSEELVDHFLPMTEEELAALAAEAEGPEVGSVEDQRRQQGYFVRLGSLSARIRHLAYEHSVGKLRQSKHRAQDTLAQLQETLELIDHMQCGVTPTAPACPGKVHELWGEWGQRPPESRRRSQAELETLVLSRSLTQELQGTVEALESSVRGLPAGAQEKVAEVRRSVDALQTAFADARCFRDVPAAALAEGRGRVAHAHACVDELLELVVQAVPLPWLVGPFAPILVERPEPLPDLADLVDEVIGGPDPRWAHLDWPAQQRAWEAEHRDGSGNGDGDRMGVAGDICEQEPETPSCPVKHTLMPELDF
# Target sequence (Q8WTS1 whole entry, looked up): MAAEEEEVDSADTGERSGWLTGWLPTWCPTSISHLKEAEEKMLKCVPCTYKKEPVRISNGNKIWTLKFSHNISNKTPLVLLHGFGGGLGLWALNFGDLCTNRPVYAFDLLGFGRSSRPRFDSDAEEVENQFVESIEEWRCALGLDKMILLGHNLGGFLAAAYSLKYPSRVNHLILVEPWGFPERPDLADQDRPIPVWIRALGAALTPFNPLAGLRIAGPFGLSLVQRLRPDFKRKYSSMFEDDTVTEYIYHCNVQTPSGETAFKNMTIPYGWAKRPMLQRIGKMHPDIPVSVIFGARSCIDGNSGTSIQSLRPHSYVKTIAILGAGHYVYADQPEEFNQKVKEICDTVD
# Cardio protect – cardioprotection against H2O2-induced cell death, primary screen, uHTS, H9c2 cells, ATPLite luminescence | H9c2 cardiomyocytes, H2O2 injury protection, 2 h | protection from H2O2 cell death, % at 20 µM | hit rate 0.63% among 360,000 | AID 588492, 2011;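 active means compounds giving at least 50% protection of heart cells from peroxide-induced death in the single-dose screen, raw or plate-pattern-corrected value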;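 further: 0% = DMSO wells with peroxide and 100% = DMSO wells without peroxide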
# DAGLB inh – DAGLB lipase inhibitors, primary screen, biochemical, fluorescence, HTS | HEK293T DAGLB membrane lysate, EnzChek fluorogenic substrate | inhibition, % at 5.17 µM | hit rate 0.059% among 340,000; in the data active means inhibition above about 34%;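 further: 0% = enzyme with vehicle and 100% = wells lacking enzyme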
# Rtt109 Vps75 – inhibitors of C. albicans Rtt109/Vps75 HAT, primary screen, biochemical, ThioGlo CoA-SH fluorescence, plate reader | Histone acetyltransferase RTT109 (Candida albicans (strain SC5314 / ATCC MYA-2876)), … | purified Rtt109/Vps75, 4 h | inhibition, % at 34.9 µM | hit rate 0.16% among 330,000;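 active means inhibition of at least 50% in every replicate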
# Myeloid diff MLP – induction of myeloid progenitor differentiation, primary screen, cell-based, flow cytometry, MLPCN library | ER-HoxA9 myeloid progenitors, lysozyme-GFP differentiation | calls only at 10 µM | hit rate 1% among 360,000 | AID 624256, 2012;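 active means normalized GFP-positive differentiation at or above the plate's own cutoff, the solvent-only control mean plus 3 SD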;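 further: cells exposed to compound for four days before flow analysis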
# Myeloid diff – inducers of myeloid progenitor differentiation, confirmation, cell-based, GFP/Mac1 flow cytometry, cherry pick 01 | shares compounds with Myeloid diff MLP | ER-HoxA9 myeloid progenitors, GFP/Mac1 double-positive flow | calls only | hit rate 2% among 2,300 | AID 651706, 2012;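 active means share of green or green-and-red cells above 9 and 9% in run 1 or 4 and 3% in run 2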
# GFP autofluor – counter-screen for myeloid differentiation promoters: compound fluorescence | shares compounds with Myeloid diff MLP | ER-HoxA9 myeloid progenitors, no estrogen, GFP autofluorescence flow cytometry; vehicle wells 0%, positive control 100% | fluorescence response, % (test concentration not listed) | hit rate 7.4% among 2,300 | AID 651707;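 active means over 5% cells positive for green fluorescent reporter, or over 2% positive for both it and APC stain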;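 further: range taken on the double positive population between DMSO and positive control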
# * marks the source's active call; other numbers are inactive results; i = inactive; · = no result shown; + = active, no number. This is a sample that favours compounds with a hit; in the whole collection about 2.9% have one here.
SMILES,HGIII-sPLA2 inh,ABHD5 PLIN5 PPI,Cardio protect,DAGLB inh,Rtt109 Vps75,Myeloid diff MLP,Myeloid diff,GFP autofluor
COC(=O)COc1ccc(S(=O)(=O)Nc2ccc3c(c2)OCO3)cc1Cl,-13.7,-1.7,4.2,3.9,-5.4,+,i,0.0
O=[N+]([O-])c1ccc2nc(CCCc3nc4ccc([N+](=O)[O-])cc4[nH]3)[nH]c2c1,1.6,-0.2,5.6,1.6,1.7,i,·,·
Cc1oc(-c2ccc(Cl)cc2)nc1CS(=O)CC(=O)NC(C)c1ccccc1 (stereo unspecified),-6.3,-0.6,-0.3,-0.6,0.3,i,·,·
COc1cccc(C(=O)NC(=S)Nn2cnnc2)c1OC,8.3,-6.6,-7.8,1.8,0.7,i,·,·
N#Cc1c(-c2ccc(C(F)(F)F)cc2)cc(-c2ccccc2)[nH]c1=S,4.7,-1.1,3.1,1.5,-2.2,+,i,0.0
CCc1cc(C=C(Cl)Cl)oc(=O)c1C,·,1.8,0.4,-0.8,·,i,·,·
COc1ccc(C(=O)NNC(=O)C2(C)CC2(Br)Br)cc1 (stereo unspecified),1.0,3.1,2.2,-3.5,-6.8,i,·,·
CC(C)(C)OC(=O)NCc1ccc(CNC(=O)c2[nH]cnc2C(=O)N[C@@H](Cc2ccccc2)C(=O)OCc2ccccc2)cc1,-9.6,-1.9,-10.3,-1.2,-3.2,i,·,·
COc1ccc(CCNC(=O)c2ccc3c(=O)n4c(nc3c2)CCC4)cc1OC,7.7,1.2,2.3,1.0,2.7,i,·,·
CCOC(=O)N1CCN(C(=O)C2CCN(S(=O)(=O)N3CCCC3)CC2)CC1,2.8,2.6,0.6,7.3,-0.1,+,i,0.3
Cc1ccc(S(=O)(=O)N2CCCCC2)cc1C(=O)N1C(C)CCCC1C (stereo unspecified),13.6,1.0,-4.2,-1.4,-4.3,i,·,·
COc1ccc(Cc2nc3ccc(C(=O)NC(C)C)cc3o2)cc1,-6.1,9.7,-2.9,1.3,-3.1,i,i,0.0
CCc1nnc(NS(=O)(=O)c2ccc(NC(=S)NC(=O)c3cccnc3)cc2)s1,-3.5,0.7,-5.6,4.5,3.8,+,i,0.6
CCOc1ccc(NC(=O)Nc2cnccn2)cc1,2.6,5.9,0.5,1.0,-4.1,i,·,·
CCn1c(=O)c(C(=O)Nc2cccnc2)c(O)c2ccccc21,6.4,9.1,-0.1,1.2,8.7,i,·,·
Cc1nnn(-c2nonc2N)c1C(=O)N/N=C/c1cccc2ccccc12,2.9,0.3,9.2,-1.9,-2.7,i,·,·
CCC(c1nnnn1CCc1ccccc1)N(Cc1ccco1)Cc1cc2cccc(C)c2[nH]c1=O (stereo unspecified),-8.5,-2.0,1.1,-0.5,4.7,i,·,·
Cc1nc(C)c(C(=O)Nc2cccc(C)c2C)s1,-2.8,8.2,0.4,2.9,-8.5,i,·,·
Cc1cc(C(=O)C(C)OC(=O)c2ccc(NC(=O)CC#N)cc2)c(C)n1-c1ccc(OC(F)F)cc1 (stereo unspecified),-44.8,-11.5,-20.4,-7.7,11.2,+,i,18.4*
CC1=NN(c2ccccc2)C(=O)C1C=Nc1ccccc1O (stereo unspecified),·,-6.0,37.3,2.9,4.7,+,i,0.7
CN(C)c1ccc(C=NN2C(=O)CSC2=S)c(Cl)c1,-12.5,-16.6,-6.3,-13.6,·,+,i,0.4
